Compound activity from PubChem BioAssay.
In the library only some 7.7% were active in any assay of this set; here they are far more common.
HCMV inh = qHTS Assay for inhibitors of the human cytomegalovirus (HCMV); 4.5% of 410,000 active; HFF cells, HCMV-luciferase reporter, 72 h; hits give low values; activity change, negative = inhibition, % at 57.5 µM; in the data active = activity change below about -60%; inconclusive = no clear call, values can overlap the other calls; inactive = above about -39%
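Steps: HFFs plated, 16 h 37C; compounds added; HCMV-luciferase added to MOI 1 PFU/cell; 72 h 37C; OneGlo reagent, 5 min room temperature; luminescence read, normalized to controls.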
Giardia FBPA inh = qHTS Assay for Inhibitors of Fructose-1,6-bisphosphate Aldolase from Giardia Lamblia. A8B2U2. 0.71% of 290,000 active. purified Giardia FBPA. Potency, µM (series often up to 59.6 µM), inactives show top-dose activity, negative = inhibition, most hits filed as inhibitors; note: potency is the fitted concentration of half-maximal effect; nearly all actives have a fitted effect of over 55% in size
Target sequence (A8B2U2 whole entry, looked up): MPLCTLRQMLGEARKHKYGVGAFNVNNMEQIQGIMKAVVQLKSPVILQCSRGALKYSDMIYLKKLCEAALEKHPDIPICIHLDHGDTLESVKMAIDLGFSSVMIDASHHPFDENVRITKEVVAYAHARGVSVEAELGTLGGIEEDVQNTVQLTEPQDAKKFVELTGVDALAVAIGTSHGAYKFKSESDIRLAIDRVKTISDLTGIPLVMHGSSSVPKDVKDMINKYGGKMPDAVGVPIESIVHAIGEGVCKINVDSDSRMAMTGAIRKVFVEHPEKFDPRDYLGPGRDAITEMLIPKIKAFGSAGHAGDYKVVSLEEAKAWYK
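40 nM FBPA preincubated 10 min at RT with compound (up to 57.5 uM final), then substrate plus GAPDH/TPI/NAD/arsenate coupling and diaphorase/resazurin added. Fluorescence read after 20 min at RT, 525/598 nm.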
RE007 growth inh = qHTS Assay for Inhibitors of the HIV-1 protein Vpr. S. pombe RE007 Vpr strain, BacTiter-Glo ATP luminescence, 24 h. Potency, µM (top dose mostly 92.2 µM), inactives show at the highest dose activity change, negative = less growth, hits mostly inhibitors. 0.21% of 360,000 active. AID 651644, 2012; active = well fitted falling curve with a large enough effect; inconclusive = small, poorly fitted or top-dose-only effect; inactive = no such curve, though single readings can be large or run the other way; note: potency is the fitted concentration of half-maximal effect; nearly all actives have a fitted effect of over 50% in size
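Fission yeast strain RE007, carrying one chromosomally integrated HIV-1 vpr copy, was seeded at OD 0.01 in PMG+AL medium with 23 nL pinned compound. After 24 h at 30 °C and 99% humidity, viability was read by BacTiter-Glo luminescence.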
FMDV antiviral = High Throughput Screening for Foot and Mouth Disease Virus Antivirals; 1.2% of 410,000 active; AID 1159524, 2015; FMDV antiviral cell-based qHTS; Potency, µM (series often up to 57.9 µM), for the others: at the top dose activity change, negative = inhibition, hits mostly inhibitors; calls by dose curve; tested in HEK293T cells; note: read-out not given here; potency is the fitted concentration of half-maximal effect; nearly all actives have a fitted effect of over 45% in size
Tb PYK inh = qHTS of Trypanosoma Brucei Inhibitors | pyruvate kinase (Trypanosoma brucei), Q57TT1 | TbPYK enzyme, Kinase-Glo Plus ATP luminescence, 45 min | Potency, µM (series often up to 76.8 µM), for inactives: at the top dose activity, negative = inhibition, most hits filed as inhibitors | 0.12% of 410,000 active; note: potency is the fitted concentration of half-maximal effect; nearly all actives have a fitted effect of over 50% in size
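ADP (130 uM final) triggers the TbPYK reaction after compound addition; incubation is 45 min at room temperature. Kinase-Glo Plus is then added and luminescence imaged. Normalized data are fitted to concentration-effect curves.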
Sm TGR inh = qHTS Assay for the Inhibitors of Schistosoma Mansoni Peroxiredoxins. purified TGR, DTNB reduction, TNB absorbance 405 nm. Potency, µM (top dose mostly 114 µM), without a hit: at the highest dose activity change, negative = inhibition, hits mostly inhibitors. 3% of 360,000 active; note: potency is the fitted concentration of half-maximal effect; nearly all actives have a fitted effect of over 60% in size
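Kinetic colorimetric format: TGR-catalysed, NADPH-driven DTNB reduction monitored via TNB absorbance. Enzyme dispensed at 20 nM; compound exposure 15 min at room temperature before reaction start.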
* marks the source's active call; other numbers are inactive results; ? = inconclusive; nt = no result given; [ ] = dose if it differs, or a comment. Unless noted, calls come from the whole dose curve; as a rule, active = well fitted curve in the direction sought with a large enough effect; inconclusive = small, poorly fitted or top-dose-only effect, or another doubt; inactive = no such curve, though single readings can be large; an effect the other way counts as inactive or inconclusive. % is set by controls: 0 for no effect and ±100 for the full control effect.

SMILES | HCMV inh | Giardia FBPA inh | RE007 growth inh | FMDV antiviral | Tb PYK inh | Sm TGR inh
CN1C(=O)C(C2(O)C(=O)N(Cc3ccccc3)c3cc(F)ccc32)c2ccccc21 (configuration not stated) | -23.2 | nt | nt | nt | nt | nt
C[C@H]1CCC/C=C/C2C[C@H](O)CC2[C@H](O)/C=C/C(=O)O1 (some centres not stated) | nt | 6.4% | 19.7%[18.4 µM] | -24.5% | -2.9% | -14.6%
O=C(c1ccc2c(c1)OCO2)N(Cc1cc2cc3c(cc2nc1N1CCOCC1)CCC3)CC1CCCO1 (configuration not stated) | nt | nt | nt | 0.8% | nt | nt
CC1(C)CC(=O)C2=C(C1)NC(=S)C(C#N)C21CCCCC1 (configuration not stated) | -4.6 | ? | -12.8% | -19.0% | 2.82µM* | -14.4%
CCOC(=O)c1cnc2c(C)cc(C)cc2c1NCCCN1CCOCC1 | -61.8* | -6.0% | 3.1% | -16.4% | -1.0% | -3.9%
CC1(C)CC(N2CCCC2)=CC(=[N+]2CCCC2)C1 | -94.2* | 2.0% | -27.7% | ? | -6.6% | -11.7%
COc1ccc(-n2c(C)nc3c(cnn3-c3ccc(Cl)cc3)c2=O)cc1 | -76.8* | -1.9% | 27.7% | ? | 3.1% | 10.4%
COCCCNC(=S)N1CCN(c2nc(-c3ccc(Cl)cc3)cs2)CC1 | -92.1* | nt | -13.2% | ? | -16.0% | nt
Cc1cccc(C)c1NC(=O)CCS(=O)(=O)c1ccc2c(c1)CC(C)N2C(=O)C1CC1 (configuration not stated) | -7.1 | nt | nt | -25.4% | -5.7% | -9.8%
COc1ccc(Cl)cc1NC(=O)CCCS(=O)(=O)c1nc(-c2ccc(OC)c(OC)c2)cc(C(F)(F)F)n1 | -99.3* | nt | nt | ? | -6.3% | -8.8%
CO[C@@]1(NC(=O)Cc2cccs2)C(=O)N2C(C(=O)O)=C(COC(N)=O)CSC21 (some centres not stated) | nt | ? | nt | 0.1% | nt | nt
CCc1ccc(Nc2ncc3c(n2)CC(c2ccc(OC)cc2)CC3=O)cc1 (configuration not stated) | -64.1* | 6.1% | 8.4% | -1.7% | -14.6% | 11.5%
CSc1nn(CCc2ccncc2)c(=S)s1 | -31.1 | ? | ? | -21.2% | -8.4% | 35.5µM*
O=C(NCC(=O)N1CCN(C/C=C/c2ccccc2)CC1)c1ccc(Br)cc1 | -16.7 | nt | -13.9% | ? | -1.3% | nt
CN1C2CCC1CC(NC(=O)n1c(=O)[nH]c3ccccc31)C2 (configuration not stated) | nt | nt | nt | nt | -6.5% | nt
Cc1ccccc1C(=O)Nc1cccc(-c2cn3cccnc3n2)c1 | 24.8 | nt | nt | -10.9% | -2.3% | 3.0%
Cc1ccc(-c2nc3cnccn3c2Nc2c(C)cccc2C)o1 | -26.0 | -17.0% | ? | ? | -9.3% | 14.1µM*
COc1ccc(NC(C)=O)cc1S(=O)(=O)NCc1ccc2c(c1)OCO2 | -88.1* | nt | 6.2% | -0.4% | -5.5% | nt
O=C(OC1C2C=CC1C1C(=O)NC21)c1ccccc1 (configuration not stated) | -7.6 | nt | -5.0% | -7.3% | 0.7% | nt
CC1(C)CC(=O)c2c(S(C)(=O)=O)sc(Br)c2C1 | -60.4* | 5.7% | -4.3% | -25.5% | -3.4% | 15.8µM*
COc1ccc(OC)c(C2C(C(=O)Nc3ccccc3OC)=C(C)Nc3c(C(=O)Nc4ccc(F)cc4)cnn32)c1 (configuration not stated) | ? | nt | nt | -6.2% | 1.0% | 15.7%
Cc1ccn2cc(-c3cccc(S(=O)(=O)N4CC(C)OC(C)C4)c3)nc2c1 (configuration not stated) | -15.2 | -10.1% | 1.5% | ? | 7.4% | 3.6%
CCN1C(=O)[C@@H]2[C@@H](c3ccc(-c4ccc(OC)cc4)cc3)N3CCC[C@@]3(C(=O)OC)[C@@H]2C1=O | -36.5 | nt | 17.8% | -15.6% | 2.1% | -28.6%
O=C1c2ccccc2NC(c2ccc(-c3cccc([N+](=O)[O-])c3)o2)N1O (configuration not stated) | -78.7* | ? | 13.7% | -13.2% | -8.1% | ?
C=C1CC2C(=O)N(Cc3ccccc3)C(C(=O)O)C1N2C(=O)OC(C)(C)C (configuration not stated) | nt | -1.5% | nt | nt | nt | nt
SMILES | HCMV inh | Giardia FBPA inh | RE007 growth inh | FMDV antiviral | Tb PYK inh | Sm TGR inh
Cc1ccc(NC(=O)Cn2c(=O)n(CCC(=O)N3CCc4ccccc4C3)c(=O)c3ccccc32)c(C)c1 | -65.5* | nt | nt | -8.8% | 1.5% | -10.2%
COc1ccc(NS(=O)(=O)c2cc(NC(=O)c3ccccc3F)ccc2N2CCCC2)cc1 | ? | -0.6% | -10.1% | 66.1% | -5.2% | 4.9%
Cc1cc(Cl)ccc1NC(=O)C(=O)NCc1ccco1 | 16.2 | nt | nt | 48.2% | -0.1% | -7.9%
COc1ccc2c(c1)c1ncn(CCN3CCCC3)c(=O)c1n2C | 87.5 | -9.0% | -18.1% | -2.9% | -3.7% | 4.1%
CC(=O)N1CCCC(c2cc(C(=O)Nc3ccccc3)no2)C1 (configuration not stated) | -72.9* | nt | -18.0%[18.4 µM] | 35.5µM* | -14.3% | nt
Cc1ccc(Cl)cc1NC(=O)C(NS(=O)(=O)c1cccs1)c1ccccc1 (configuration not stated) | -70.2* | 3.1% | -4.0% | ? | -9.7% | -1.5%
Cc1cc(C)c(N=C2CCCN2Cc2ccccc2)c(C#N)c1 | -16.3 | -1.0% | -4.4% | 1.5% | 0.5% | -0.3%
Cc1ccc(-n2nc(C)c3c2OC(N)=C(C#N)C3c2ccoc2)cc1 (configuration not stated) | 32.4 | -10.8% | -8.9% | 50.8% | -2.6% | ?
Cc1cc(C)c(C(=O)/C=C/c2ccc3c(c2)OCO3)c(=O)[nH]1 | -101.3* | -14.9% | -11.9% | 4.8% | -7.9% | -25.1%
CCOc1ccc(-c2nnc(-c3ccccc3)n2-c2ccccc2)cc1 | -11.7 | 1.2% | 0.6% | 9.4% | 10.1% | -5.6%
CN1CCN(c2nccc3[nH]c(-c4cccc(F)c4)nc23)CC1 | -1.7 | nt | nt | nt | nt | nt
Cn1c2ccccc2c2ccc3c(c21)C(=O)C=CC3=O | 25.8 | nt | -4.9% | 20µM* | 22.4µM* | nt
Cc1cccnc1Nc1nc(-c2ccccn2)cs1 | -106.4* | ? | 39.8µM* | -42.6% | -7.6% | 9.9%
CCCCNC(=O)C(NC(=O)c1ccc(-c2ccccc2)cc1)C(=O)c1ccccc1 (configuration not stated) | -80.9* | nt | -2.0% | 22.4% | nt | nt
COC(=O)c1cc(Cl)ccc1NC(=O)Cn1c(C)cc(C)c(C#N)c1=O | -7.8 | nt | nt | -3.6% | -6.3% | -0.7%
